The results in this text go back to PubChem BioAssay (Tox21).

Values without a mark were called inactive. Results filed as inconclusive are left out. Activity calls are given as the source filed them. Unless noted, the call rests on the fitted dose curve.

Assay [1] is described as follows: Nuclear factor erythroid 2-related factor 2/antioxidant responsive element (Nrf2/ARE) small molecule agonists: qHTS cell viability counter screen in human keratinocytes (AID 1919968; active means well fitted curve in the direction sought with a large enough effect in the repeat runs; an effect the other way counts as inactive or inconclusive; further: nearly all actives have a fitted effect of over 55% in size). The essentials:
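Cytotoxicity was multiplexed with the Nrf2/ARE luciferase assay in the same wells. Stably transfected HaCaT keratinocytes were treated with test compounds for 23 h at 37 C. Cell viability was then measured by CellTiter-Fluor fluorescence.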
On the technique in general: qHTS replaces the single test concentration by a dilution series.

A short description of assay [2]: Nuclear factor erythroid 2-related factor 2/antioxidant responsive element (Nrf2/ARE) small molecule agonists: luciferase reporter gene qHTS assay in human keratinocytes (AID 1919969). Further: nearly all actives have a fitted effect of over 35% in size. Background: In a reporter assay the amount or activity of a reporter protein is the signal.
Assay [3] addresses Gonadotropin-releasing hormone receptor (Homo sapiens) (UniProt P30968). Put plainly: Human gonadotropin-releasing hormone receptor (GnRHR) small molecule agonists, calcium flux assay in GnRHR-HEK293 cells (AID 1920063). Further: nearly all actives have a fitted effect of over 35% in size. In outline:
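Agonist activity was measured as intracellular calcium flux in HEK293 cells engineered to stably express human GnRHR. After dye loading for 1 hour at 37 C, compounds in DMSO were added and fluorescence was followed for 3 minutes.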

Assay [4] concerns the target KiSS-1 receptor (Homo sapiens) (UniProt Q969F8). Kind of assay: Human kisspeptin (KISS1R) small molecule agonists, calcium flux assay in KISS1R-HEK293 cells (AID 1920064; active means well fitted curve in the direction sought with a large enough effect in the repeat runs; an effect the other way counts as inactive or inconclusive). The essentials:
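Agonist activity is monitored as intracellular calcium rise in engineered HEK293 cells carrying human KISS1R. Cells are dye-loaded for 1 h at 37 C before compound addition, and fluorescence is recorded for 3 min.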

Assay [5] can be described thus: G protein-coupled receptor (GPCR) small molecule agonists, calcium flux assay: HEK293 wild type cell line counter screen (AID 1920065). In outline:
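Seed cells, incubate 18 h (37 C, 5% CO2); add calcium dye, 1 h at 37 C; pin-transfer compounds, ATP control or DMSO; read fluorescence 480/540 nm each second for 3 min.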
For orientation: Calcium assays in cells follow changes in intracellular calcium, usually with a dye or a luminescent sensor.

Assay [6] is described as follows: p53 small molecule agonists, cell-based qHTS assay with human liver microsomes (AID 1963577).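 Further: p53 response element beta-lactamase reporter cells with liver microsomes plus NADPH.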 The essentials: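 Reporter activation was measured by LiveBLAzer fluorescence intensity in p53RE-bla cells, which had been exposed to compounds for 16 h at 37 C alongside 0.5 mg/mL human liver microsomes and 0.5 mg/mL NADPH (final concentrations).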
Assay [7] in a line: p53 small molecule agonists, cell-based qHTS assay with rat liver microsomes (AID 1963578). The essentials:
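Compound in DMSO added to p53RE-bla cells 5 h post-plating; rat microsomes/NADPH 0.5 mg/mL final; 16 h, 37 C; LiveBLAzer 2 h RT.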

Assay [8] in a line: p53 small molecule agonists, cell-based qHTS assay with human liver microsomes: qHTS cell viability counter screen (AID 1963579). Further: nearly all actives have a fitted effect of over 45% in size. In outline:
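HLM-supplemented (0.5 mg/mL final) and NADPH-supplemented (0.5 mg/mL final) p53RE-bla cultures, 4,000 cells per well, were dosed with compounds in DMSO for 16 h at 37 C; luminescent ATP detection (CellTiter-Glo, 30 min, room temperature) quantified surviving cells.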

A short description of assay [9]: p53 small molecule agonists, cell-based qHTS assay with rat liver microsomes: qHTS cell viability counter screen (AID 1963580). Further: nearly all actives have a fitted effect of over 45% in size. In outline:
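Rat liver microsome (0.5 mg/mL final) and NADPH (0.5 mg/mL final) co-incubation with compounds for 16 h at 37 C on HCT-116 p53RE-bla cells; cytotoxicity taken from intracellular ATP luminescence.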

The nature of assay [10]: p53 small molecule agonists, cell-based qHTS assay: qHTS cell viability counter screen (AID 1963581). Further: nearly all actives have a fitted effect of over 45% in size. Further: potency means the concentration at half of the fitted maximal effect. In outline:
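Viability was counter-screened in parallel with the p53 agonist reporter by measuring intracellular ATP luminescence in the same HCT-116 p53RE-bla wells after 16 h compound treatment at 37 C.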

Assay [11] in a line: p53 small molecule agonists, cell-based qHTS assay (AID 1963582; active means well fitted activation curve with a large enough effect in the signal ratio in the repeat runs, not every such curve was filed as active; the % refers to the signal ratio). The essentials: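 Cells carrying a p53-responsive bla reporter are treated with test compounds for 16 h at 37 C; beta-lactamase activity is then detected with LiveBLAzer B/G FRET substrate after 2 h at room temperature.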
The nature of assay [12]: cAMP Responsive Elements (CRE) small molecule antagonists, cell-based qHTS assay (AID 1963591; active means well fitted inhibition curve with a large enough effect in the signal ratio in the repeat runs, not every such curve was filed as active; the % refers to the signal ratio). In outline: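 Cells (CRE-bla HEK 293T, DMEM with 10% dialyzed FBS and 25 mM HEPES) are seeded and incubated 18 h. Compounds are added with NKH477 agonist at 0.25 uM final for 3 h, then FRET substrate for 2 h.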
For assay [13], the target named is Beta-2 adrenergic receptor (Homo sapiens) (UniProt P07550). Kind of assay: Adrenergic beta2 receptor (ADRB2) small molecule antagonists, cell-based qHTS assay (AID 1963592). Further: series mostly up to about 92 µM; nearly all actives have a fitted effect of over 50% in size. In outline: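 Assay format: CHO-ADRB2 cells, 18-20hr seeding at 37C/5% CO2, then compound plus 1nM isoproterenol agonist mix for 0.5hr RT. Homogeneous time-resolved fluorescence cAMP detection after 1hr, expressed as 665/615 nm ratio.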

Assay [14] has the same target. Kind of assay: Adrenergic beta2 receptor (ADRB2) small molecule agonists, cell-based qHTS assay (AID 1963593).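 Further: CHO cells stably overexpressing human ADRB2.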 In outline:
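CHO cells stably over-expressing ADRB2 were plated overnight at 37C, then dosed with compounds plus a stimulation mix containing 100uM IBMX and 25uM Ro-20-1724 for 0.5hr at room temperature. cAMP was measured by HTRF competition, 1hr.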

Assay [15] concerns the target D(2) dopamine receptor (Homo sapiens) (UniProt P14416). Kind of assay: Dopamine D2 receptor (DRD2) small molecule agonists, cell-based qHTS assay (AID 1963594). Further: nearly all actives have a fitted effect of over 35% in size. The essentials: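 cAMP accumulation in DRD2-HEK293 cells measured by HTRF after 1 h detection; compounds added 10 min before NKH477 (200nM […]) forskolin-analogue stimulation, 30 min at room temperature, with Ro20-1724 present at 0.1 mM final.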

The target is the same in assay [16]. Kind of assay: Dopamine D2 receptor (DRD2) small molecule antagonists, cell-based qHTS assay (AID 1963595; active means well fitted inhibition curve with a large enough effect in the signal ratio in the repeat runs, with a control signal flat; the % refers to the signal ratio). In outline:
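In this cell-based antagonist screen, compounds act for 10 min at room temperature before a 30 min challenge with 12 nM quinpirole and 200 nM NKH477. cAMP is quantified by HTRF competition in DRD2-HEK293 cells containing 0.1 mM Ro20-1724.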

Assay [17] in a line: cAMP Responsive Elements (CRE) small molecule agonists, cell-based qHTS assay (AID 1963590). The essentials: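 Cells carrying a CRE-driven beta-lactamase reporter (HEK 293T) are seeded, incubated overnight (18 h), and treated with test compounds for 3 h at 37 C; reporter activity is then detected with a FRET substrate after 2 h at room temperature.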
On the % scale 0 is the no-effect control and ±100 the full control effect.

Sequence of Gonadotropin-releasing hormone receptor (Homo sapiens) (P30968 whole entry, looked up): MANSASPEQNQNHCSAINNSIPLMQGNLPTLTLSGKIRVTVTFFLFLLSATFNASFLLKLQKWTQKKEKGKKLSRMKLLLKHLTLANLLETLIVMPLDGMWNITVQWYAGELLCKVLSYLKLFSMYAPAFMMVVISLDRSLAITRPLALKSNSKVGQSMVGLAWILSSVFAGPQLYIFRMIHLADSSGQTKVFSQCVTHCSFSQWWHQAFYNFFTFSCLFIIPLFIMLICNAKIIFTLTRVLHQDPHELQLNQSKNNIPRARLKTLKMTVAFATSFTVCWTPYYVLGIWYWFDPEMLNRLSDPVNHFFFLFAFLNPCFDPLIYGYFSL
Sequence of Beta-2 adrenergic receptor (Homo sapiens) (P07550 whole entry, looked up): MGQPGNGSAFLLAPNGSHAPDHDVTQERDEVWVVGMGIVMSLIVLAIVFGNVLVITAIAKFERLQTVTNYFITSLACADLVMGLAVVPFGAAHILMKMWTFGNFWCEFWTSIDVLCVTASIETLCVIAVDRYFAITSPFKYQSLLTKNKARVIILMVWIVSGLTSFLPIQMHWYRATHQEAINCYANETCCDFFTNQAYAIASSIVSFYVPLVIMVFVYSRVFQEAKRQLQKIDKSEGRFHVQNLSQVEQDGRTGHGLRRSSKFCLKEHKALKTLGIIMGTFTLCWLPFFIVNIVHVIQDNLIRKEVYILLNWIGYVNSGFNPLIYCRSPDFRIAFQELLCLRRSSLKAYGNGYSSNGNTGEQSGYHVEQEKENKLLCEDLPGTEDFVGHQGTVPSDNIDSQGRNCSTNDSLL
Sequence of D(2) dopamine receptor (Homo sapiens) (P14416 whole entry, looked up): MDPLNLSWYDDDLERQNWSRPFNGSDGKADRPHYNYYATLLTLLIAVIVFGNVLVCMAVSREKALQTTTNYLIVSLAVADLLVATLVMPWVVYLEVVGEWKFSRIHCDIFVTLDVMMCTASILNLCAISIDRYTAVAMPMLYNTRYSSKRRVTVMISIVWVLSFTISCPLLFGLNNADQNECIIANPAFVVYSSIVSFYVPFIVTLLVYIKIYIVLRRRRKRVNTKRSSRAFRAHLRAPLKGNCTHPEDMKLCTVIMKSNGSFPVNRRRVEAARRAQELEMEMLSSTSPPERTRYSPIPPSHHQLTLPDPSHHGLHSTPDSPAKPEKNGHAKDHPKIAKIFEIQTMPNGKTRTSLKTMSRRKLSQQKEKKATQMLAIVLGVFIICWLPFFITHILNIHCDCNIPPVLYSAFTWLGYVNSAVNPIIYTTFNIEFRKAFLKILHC
Sequence of KiSS-1 receptor (Homo sapiens) (Q969F8 whole entry, looked up): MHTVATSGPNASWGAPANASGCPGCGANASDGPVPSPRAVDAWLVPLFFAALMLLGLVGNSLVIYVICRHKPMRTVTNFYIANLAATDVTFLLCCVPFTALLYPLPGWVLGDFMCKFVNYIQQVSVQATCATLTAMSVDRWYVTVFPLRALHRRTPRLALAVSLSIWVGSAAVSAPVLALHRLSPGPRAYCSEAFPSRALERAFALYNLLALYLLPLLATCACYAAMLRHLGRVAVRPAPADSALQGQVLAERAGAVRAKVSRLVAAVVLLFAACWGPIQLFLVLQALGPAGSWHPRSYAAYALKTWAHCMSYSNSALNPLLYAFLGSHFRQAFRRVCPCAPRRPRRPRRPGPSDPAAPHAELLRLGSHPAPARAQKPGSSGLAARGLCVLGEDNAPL

`CC(C)[C@H](N)C(=O)OCCOCn1cnc2c(=O)[nH]c(N)nc21`: the Potency entry in [1], in assay [2], in assay [3], in assay [6], in [7] and in assay [8] was “inactive” throughout. For the same compound, the Potency entry in [9], in assay [11], in assay [12], in [13], in assay [14] and in assay [15] was “inactive” each time. Further, in assay [16], the Potency entry was “inactive”. Besides, the outcome in assay [4] and in [5] was inactive. For the same compound, in [10], the Potency is 1780 nM (active).
Regarding `CCn1cc(C(=O)O)c(=O)c2cnc(N3CCCC3)nc21`, the activity change, negative = cytotoxicity is -0.789% [at 8.39 µM] in assay [1], 17.3% [at 5.99 µM] in assay [8], -0.816% [at 5.99 µM] in assay [9] and -0.227% [at 5.99 µM] in assay [10]. The activity, positive = activation in assay [2] is 0.384% [at 8.39 µM]. Further, the activity change in assay [3] is -1.43% [at 5.22 µM, active compounds read high]. Also, the activation in assay [4] was 2.91% [at 6.97 µM]; in [5], 0.533% [at 5.23 µM]; in assay [6], 10.8% [at 5.99 µM]; in assay [7], -0.037% [at 5.99 µM]; in assay [11], 1.25% [at 5.99 µM]; in assay [17], -3.86% [at 8.39 µM]. In assay [15], the activation is 1.32% [at 8.39 µM]. Further, the values for the activity change, negative = inhibition in [12], in [13] and in [16] were -10.5% [at 8.39 µM], -0.194% [at 8.39 µM] and 2.86% [at 8.38 µM], respectively.
As for `Nc1nc2c(ncn2CCC(CO)CO)c(=O)[nH]1`, the Potency entry in [1], in assay [2], in assay [3], in assay [6], in [7] and in assay [8] was “inactive” in each case. Further, the Potency entry in assay [9], in assay [10], in assay [11], in assay [17], in [13] and in assay [14] was “inactive” each time. Further, the outcome in [4] and in assay [5] was inactive.
As to `CN1C(=O)OC(C)(C)C1=O`, the Potency result in [1], in assay [2], in [3], in assay [6], in assay [7] and in assay [8] was “inactive” each time. Further, the Potency result in assay [9], in [10], in assay [11], in assay [17], in [13] and in assay [15] was “inactive” throughout. Further, in [16], the Potency result is “inactive”. For the same compound, the outcome in assay [4] and in [5] was inactive.
For `CC(C)(O)c1ccccc1CC[C@@H](SCC1(CC(=O)O)CC1)c1cccc(/C=C/c2ccc3ccc(Cl)cc3n2)c1`, the Potency result in [1], in [2], in [3], in assay [6], in assay [7] and in [8] was “inactive” in each case. Besides, the Potency result in [9], in assay [10], in assay [11], in assay [17], in assay [12] and in assay [13] was “inactive” each time. In assay [15], the Potency result is “inactive”. Also, the result in [4] and in assay [5] was inactive.
Take `CCOC(=O)[C@H](CCc1ccccc1)N[C@@H](C)C(=O)N1CCC[C@H]1C(=O)O`: the Potency entry in assay [1], in [2], in assay [3], in assay [6], in assay [7] and in [8] was “inactive” each time. Moreover, the Potency entry in assay [9], in [10], in assay [11], in assay [17], in assay [12] and in assay [13] was “inactive” throughout. Moreover, the Potency entry in assay [15] and in [16] was “inactive” throughout. Moreover, the outcome in assay [4] and in assay [5] was inactive.
For `COc1ccc(C2C(=O)c3ccccc3C2=O)cc1`, the Potency result in assay [1], in assay [2], in [3], in [6], in assay [7] and in [8] was “inactive” throughout. Besides, the Potency result in assay [9], in [10], in assay [11], in [17], in assay [12] and in assay [13] was “inactive” throughout. Also, the Potency result in [15] and in [16] was “inactive” throughout. Also, the result in assay [4] and in assay [5] was inactive.
